Screening results as filed in PubChem.
TDP1 cell CPT = DT40-hTDP1 cell growth loss with CPT | chicken DT40 Tdp1-/-;hTDP1 cells + 20 nM CPT, ATP luminescence, 48 h | Potency, µM (top dose mostly 46.2 µM), actives largely listed as inhibitors | 420,000 tested, 12% active | AID 686979; note: nearly all actives have a fitted effect of over 55% in size
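Chicken DT40 Tdp1-/- cells stably complemented with human TDP1 were seeded at 400 cells/well in medium containing 20 nM camptothecin, exposed to pin-transferred compounds, and grown at 37 °C for at least 48 hr. Viability was read as ATP luminescence.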
DT40 TDP1 no CPT = qHTS for Inhibitors of human tyrosyl-DNA phosphodiesterase 1 (TDP1): qHTS in cells in absence of CPT; Potency, µM (highest dose often 46.2 µM), actives largely listed as inhibitors; DT40 Tdp1-/- hTDP1 cells, no CPT, ATP luminescence, 48 h; 420,000 tested, 15% active; note: nearly all actives have a fitted effect of over 55% in size
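A cellular qHTS used chicken DT40 cells lacking endogenous Tdp1 but carrying stably transfected human TDP1. Compounds were applied without camptothecin, and cell growth kinetics were judged by ATP-dependent luminescence after ≥48 hr.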
HepG2 tox = counter-screen for TGF-b inhibitors: cytotoxicity in HepG2 cells; Potency, µM (series often up to 46.1 µM), hits mostly cytotoxic; AID 588856; 410,000 tested, 0.76% active; HepG2 CAGA-GFP viability, ATP luminescence, 18 h
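HepG2 CAGA-GFP cells (1000/well, DMEM with 1% FBS) received compound, then TGF-beta at 500 pg/mL final, and were incubated 18 hours at 37 degrees C. Viability was read by CellTiter-Glo luminescence. Media-only wells were set as complete cell-killing and DMSO as no toxicity.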
TGFb inhibitor = blocks TGF-b signaling; HepG2 CAGA-GFP TGF-b/SMAD3 reporter, GFP fluorescence, 18 h; TGF-beta stimulated, 500 pg/mL final; Potency, µM (series often up to 46.1 µM), usual class: inhibitors; 410,000 tested, 1.2% active; AID 588855; note: nearly all actives have a fitted effect of over 65% in size
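GFP signal (ex488/em500-530) from TGF-beta-stimulated HEPG2 CAGA-GFP cells, 500 pg/mL final, 18 h at 37 degrees C in DMEM plus 1% FBS, normalized to unstimulated and DMSO-stimulated controls.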
TDP1 block = inhibitors of human tyrosyl-DNA phosphodiesterase TDP1; 350,000 tested, 0.28% active; Potency, µM (doses to about 130 µM), actives largely listed as inhibitors; AID 485290; Q9NUW8; recombinant TDP1, AlphaScreen DNA substrate cleavage; note: nearly all actives have a fitted effect of over 40% in size
Target sequence (Q9NUW8 whole entry, looked up): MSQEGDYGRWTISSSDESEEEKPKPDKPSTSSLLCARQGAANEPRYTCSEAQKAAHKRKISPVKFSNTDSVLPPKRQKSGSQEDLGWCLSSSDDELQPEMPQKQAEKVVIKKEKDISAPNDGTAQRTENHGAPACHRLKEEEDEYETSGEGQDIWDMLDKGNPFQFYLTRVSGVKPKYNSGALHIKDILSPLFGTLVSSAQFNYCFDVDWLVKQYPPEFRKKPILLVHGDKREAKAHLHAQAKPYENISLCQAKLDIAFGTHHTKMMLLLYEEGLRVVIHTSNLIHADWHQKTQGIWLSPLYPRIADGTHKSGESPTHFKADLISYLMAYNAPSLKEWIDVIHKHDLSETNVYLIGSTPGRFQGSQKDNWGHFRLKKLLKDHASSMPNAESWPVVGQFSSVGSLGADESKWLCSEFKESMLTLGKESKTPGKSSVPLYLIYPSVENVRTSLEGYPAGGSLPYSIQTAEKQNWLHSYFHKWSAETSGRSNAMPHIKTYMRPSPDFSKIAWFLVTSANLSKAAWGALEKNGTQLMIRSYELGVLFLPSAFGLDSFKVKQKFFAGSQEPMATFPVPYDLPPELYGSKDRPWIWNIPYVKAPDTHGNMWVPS
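AlphaScreen read-out: signal falls as enzyme removes the 3' tyrosine-FITC from a 5'-biotinylated DNA oligo (15 nM, 5 min, RT). Enzyme was E. coli-made recombinant Tdp1 at 1 nM, exposed to compound for 15 min beforehand; beads 10 ug/ml, 10 min.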
IL1B secr inh = inflammasome signaling inhibition, IL-1 beta readout. 360,000 tested, 4.7% active. activity change, % at 57.5 µM. THP-1 LPS/ATP IL-1B secretion, AlphaLISA, 16 h; stronger effect = lower value; in the data active = activity change below about -50%; inconclusive = mostly about -30% to -49%
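THP-1 cells pretreated 1 hr with compounds (up to 57.5 uM final), then stimulated with LPS (250 ng/mL final) plus ATP (1.25 mM final); secreted IL-1B measured by AlphaLISA after 16 hr, decreased signal indicating inhibition.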
Large screens that a line does not name were inactive. Hits are enriched below; roughly 19% of the tested compounds scored in any of these assays. Unless noted, calls come from the whole dose curve; as a rule, active = well fitted curve in the direction sought with a large enough effect; inconclusive = small, poorly fitted or top-dose-only effect, or another doubt; inactive = no such curve, though single readings can be large; an effect the other way counts as inactive or inconclusive.

COc1cccc(-c2cc(C(=O)N/N=C/c3cccc(OC)c3OC)c3ccccc3n2)c1	TDP1 cell CPT 21µM, DT40 TDP1 no CPT 4.6µM (no result: TDP1 block)
O=C(O)CCC/C=C\C[C@@H]1[C@@H](CC[C@@H](O)CCc2ccccc2)[C@H](O)C[C@@H]1O	none (no result: TDP1 cell CPT, DT40 TDP1 no CPT, HepG2 tox, TGFb inhibitor, IL1B secr inh)
CCOc1cc(CNCCc2ccc(S(N)(=O)=O)cc2)cc(Cl)c1OCc1ccccc1	TDP1 cell CPT 12.6µM, DT40 TDP1 no CPT inconclusive, TGFb inhibitor inconclusive, IL1B secr inh -81.0
CC(=O)NCc1nc2ccccc2n1Cc1ccccc1C	none
COc1cc(NC(=O)[C@@H]2CCCN(S(=O)(=O)c3cccc4cccnc34)C2)cc(OC)c1OC	TDP1 cell CPT 10µM, DT40 TDP1 no CPT 13µM
CCOC(=O)C1CCN(C(=O)COc2ccc([N+](=O)[O-])cc2)CC1	TDP1 cell CPT inconclusive
O=c1oc2cc(O[C@@H]3OC[C@@H](O)[C@H](O)[C@H]3O)ccc2c2ccccc12	none (no result: TDP1 block)
Nc1nc(N)nc(-c2cccc(Cl)c2Cl)n1	none
COc1ccc(/C=C/c2nc(C#N)c(N3CCN(c4ccccc4)CC3)o2)cc1OC	TGFb inhibitor inconclusive (no result: IL1B secr inh)
CC(C)(CNC(=O)c1cc2ccccc2o1)N1CCOCC1	none
COc1cccc(/C=C/c2nc(C#N)c(N3CCCCCC3)o2)c1	TDP1 cell CPT inconclusive, DT40 TDP1 no CPT 18.4µM (no result: IL1B secr inh)
CCn1c(C)nc2cc(-c3nc4n(n3)Cc3ccccc3-4)ccc21	TDP1 cell CPT 6.51µM, DT40 TDP1 no CPT 7.31µM, HepG2 tox 1.26µM, IL1B secr inh inconclusive
CC#CC[N+](C)(C)CCCCCCCCCC	TDP1 cell CPT 2.31µM, DT40 TDP1 no CPT 1.84µM, IL1B secr inh -58.6
N#C/C(=N\Nc1cccc2ccccc12)c1nnc2n1CCCCC2	TDP1 cell CPT inconclusive, DT40 TDP1 no CPT 33µM
O=c1cc(-c2ccccc2Cl)oc2ccc([N+](=O)[O-])c(O)c12	TDP1 cell CPT inconclusive, DT40 TDP1 no CPT inconclusive
CCOC(=O)CNC(=O)CN1CCCN(S(=O)(=O)c2ccc(Br)s2)CC1	DT40 TDP1 no CPT inconclusive
CCOc1ccc(NCc2cccn2-c2nnc(N3CCC(C(=O)NCCc4ccc(OC)c(OC)c4)CC3)s2)cc1	TDP1 cell CPT inconclusive, DT40 TDP1 no CPT 10µM (no result: TGFb inhibitor, IL1B secr inh)
CCN1C(=O)[C@@H]2[C@@H](c3ccc(-c4ccc(F)cc4)c(OC)c3)N3CCCC[C@@]3(C(=O)OC)[C@@H]2C1=O	TDP1 cell CPT 16.4µM, DT40 TDP1 no CPT 16.4µM
CC(C)CCn1c(=O)c2ccccc2n2c(CCC(=O)NC3CCN(Cc4ccccc4)CC3)nnc12	TDP1 cell CPT inconclusive, DT40 TDP1 no CPT inconclusive
CCOc1cc(CNCCc2ccc(S(N)(=O)=O)cc2)ccc1OCc1ccccc1	TDP1 cell CPT 11.6µM, DT40 TDP1 no CPT 11.6µM, IL1B secr inh -53.9
Cc1ccccc1CN1C(=O)c2ccccc2Sc2ccc(C(=O)O)cc21	none
Oc1[nH]c(N=C2N=c3ccccc3=N2)c2ccccc12	TDP1 cell CPT 0.58µM, DT40 TDP1 no CPT 0.92µM, TGFb inhibitor inconclusive, IL1B secr inh -98
C=CCOC(=O)C1=C[C@@H](c2ccc(C(F)(F)F)cc2)[C@H](CCCO)[C@@H](OCC)O1	TDP1 cell CPT 23.1µM, DT40 TDP1 no CPT 11.6µM, TGFb inhibitor inconclusive
O=C(C#Cc1cccc([N+](=O)[O-])c1)c1ccccc1	none (no result: TDP1 cell CPT, DT40 TDP1 no CPT, HepG2 tox, TGFb inhibitor, IL1B secr inh)
CC1Cc2nc(SCC(=O)N3CCCCC3)n(C)c(=O)c2S1 (centres undefined)	DT40 TDP1 no CPT inconclusive (no result: TDP1 block)
CCOC(=O)C1=CNS(=O)(=O)NC1c1ccc(C)cc1 (centres undefined)	none
COc1ccc(NC(=O)C2CCCN2S(=O)(=O)c2cccc3cccnc23)cc1OC (centres undefined)	DT40 TDP1 no CPT inconclusive
CCCCCCCCCCCC(CC1OC(=O)C1CCCCCC)OC(=O)C(CC(C)C)NC=O (centres undefined)	none (no result: TDP1 cell CPT, DT40 TDP1 no CPT, HepG2 tox, TGFb inhibitor, IL1B secr inh)
Cc1cc2c(n1-c1ccc(C(=O)NCCc3ccc(Cl)cc3)cc1)CCC(C)C2 (centres undefined)	TDP1 cell CPT 25.9µM, DT40 TDP1 no CPT 23.1µM (no result: IL1B secr inh)
